MEX-5 binding – C. elegans MEX-5 TCR-2 RNA binding activity; hit rate 0.38% among 300,000; activity score (negative = inhibition of binding), % at 10 µM; Q9XUB2; MEX-5/FITC-TCR2 RNA binding, fluorescence polarization; active compounds read low;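 active = inhibition past about -25% in most replicates, and total fluorescence under double the plate's negative control median, limit read from the data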;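 note: 0% = DMSO and -100% = 5 µM competing unlabeled TCR2 RNA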
GLD-1 RNA inh – GLD-1-TGE RNA interaction inhibition (C. elegans); AID 2280; hit rate 0.44% among 320,000; purified GLD-1 + fluorescein TGE RNA, fluorescence polarization; inhibition, % at 5.96 µM;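 active = percent inhibition above a per-plate cutoff, the plate mean of test compounds plus 3 SD, cut at about 30% in these data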;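 note: 0% = DMSO wells with GLD-1 and probe and 100% = wells lacking GLD-1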
Target sequence (Q17339 whole entry, looked up): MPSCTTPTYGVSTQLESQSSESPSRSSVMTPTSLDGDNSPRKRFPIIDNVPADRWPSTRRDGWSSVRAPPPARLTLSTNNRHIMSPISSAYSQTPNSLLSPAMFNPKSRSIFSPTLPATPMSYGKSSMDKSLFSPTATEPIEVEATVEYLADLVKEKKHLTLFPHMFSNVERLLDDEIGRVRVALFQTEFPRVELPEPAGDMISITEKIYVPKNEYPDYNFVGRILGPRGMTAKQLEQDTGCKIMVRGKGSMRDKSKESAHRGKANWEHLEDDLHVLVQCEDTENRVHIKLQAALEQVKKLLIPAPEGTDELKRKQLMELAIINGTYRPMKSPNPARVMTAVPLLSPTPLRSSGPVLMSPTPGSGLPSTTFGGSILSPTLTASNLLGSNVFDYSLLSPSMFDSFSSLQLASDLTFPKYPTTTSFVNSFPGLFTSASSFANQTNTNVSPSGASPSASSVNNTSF
E coli Lon inh – inhibits E. coli Lon protease. P0A9M0. purified E. coli Lon protease, fluorescence polarization. inhibition, % at 7.94 µM. hit rate 0.42% among 360,000; in the data active = inhibition above about 13%, passing the limit was not always enough;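 note: 0% = enzyme with probe and DMSO and 100% = no enzyme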
MCL1-BIM inh – inhibitors of human MCL1 binding to BIM-BH3 peptide; Q07820; GST-MCL1 / FITC-Bim-BH3 fluorescence polarization; inhibition, % at 10.9 µM; hit rate 0.68% among 320,000; AID 2057;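 active = inhibition above the mean inhibition of all tested compounds plus 3 SD, set per campaign, cut at about 40% in these data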;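 note: 0% = DMSO wells and 100% = unlabeled Bim-BH3 peptide control; higher means more loss of mP so more displacement of Bim peptide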
BCLXL inh – inhibitors of human Bcl-xL. Q07817. hit rate 0.7% among 320,000. inhibition, % at 10.9 µM. GST-Bcl-xL / FITC-Bim BH3 peptide fluorescence polarization. AID 2129;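 active = inhibition above the mean of all tested compounds plus 3 SD, cutoff set per campaign, cut at about 30% in these data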;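 note: 0% = DMSO wells and 100% = unlabeled Bim-BH3 peptide competitor; inhibitors lower millipolarization by displacing the labeled peptide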
E coli Lon conf – confirmation of E. coli Lon protease inhibitors; AID 602230; purified E. coli Lon, fluorescence polarization; hit rate 31% among 1,400; shares compounds with E coli Lon inh; inhibition, % at 7.94 µM; in the data active = inhibition above about 16%;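 note: 0% = enzyme with probe and DMSO and 100% = no enzyme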
The depositor's hits bear a star. Sampled rows, rich in hits. Any-hit rate of the full collection: about 1.4%.

`O=C(Cc1sc(-c2ccccc2)nc1-c1ccccc1)Nc1ccccc1` gave MEX-5 binding 1, GLD-1 RNA inh 7, E coli Lon inh 16*, MCL1-BIM inh -5, BCLXL inh 3 and E coli Lon conf 9.
Screening O=C(NCc1nnnn1-c1ccc(F)cc1)c1ccc(S(=O)(=O)N2CCOCC2)cc1 returned E coli Lon inh -1.
For CCCCCCn1cc(CN2CC(N3CCSCC3)CS2(=O)=O)nn1 (stereo unspecified) the results were E coli Lon inh 0.
Screening Cc1cc2nc3c(=O)n(C4CCCCC4)c(=O)[nH]c3nc2cc1N returned E coli Lon inh 75* and E coli Lon conf 115*.
Screening CCN1CCN(c2nc3c(C)cccn3c(=O)c2/C=C(\C#N)S(=O)(=O)c2ccc(Cl)cc2)CC1 returned MEX-5 binding -12, GLD-1 RNA inh 5, E coli Lon inh -14, MCL1-BIM inh 12 and BCLXL inh 15.
Cc1ccc2c(c1)c1c(n2CC(O)CNC(C)(C)C)CCCC1 (stereo unspecified) was read as E coli Lon inh 16* and E coli Lon conf 10.
CCCS(=O)(=O)NC(=O)C1(C)CCN(C(=O)c2cc(-c3cccs3)oc2C)C1 (stereo unspecified) was read as E coli Lon inh -8.
Screening CCCCOC(=O)Nc1ccc(S(=O)(=O)Nc2ncccn2)cc1 returned MEX-5 binding 2, GLD-1 RNA inh -8, E coli Lon inh 21*, MCL1-BIM inh -17, BCLXL inh -13 and E coli Lon conf 30*.
For CCOC(=O)N(C)OC(=O)Nc1ccc(Cl)c(Cl)c1 the results were MEX-5 binding -3, GLD-1 RNA inh 3, E coli Lon inh 19*, MCL1-BIM inh 12, BCLXL inh 8 and E coli Lon conf 25*.
`O=C(CSCC(=O)OCn1nnc2ccccc2c1=O)Nc1ccc(Cl)cc1` gave MEX-5 binding 0, GLD-1 RNA inh -3, E coli Lon inh 17*, MCL1-BIM inh 4, BCLXL inh 4 and E coli Lon conf 9.
For Cn1c(CNc2ccc(Cl)cc2)nnc1SCc1ccccc1 the results were MEX-5 binding -1, GLD-1 RNA inh -1, E coli Lon inh active, MCL1-BIM inh 7, BCLXL inh 4 and E coli Lon conf 2.
Screening Cc1ccsc1C1Nc2ccc3ncccc3c2C2=C1C(=O)CC(C)(C)C2 (stereo unspecified) returned MEX-5 binding 1, GLD-1 RNA inh 12, E coli Lon inh 22*, MCL1-BIM inh 9, BCLXL inh 9 and E coli Lon conf 3.
For NNC(=O)CNC(=O)c1ccccc1F the results were MEX-5 binding -2, GLD-1 RNA inh 5, E coli Lon inh 53*, MCL1-BIM inh 3, BCLXL inh 2 and E coli Lon conf -4.
Cc1ccc(/C=C2/SC(=O)NC2=S)o1 was read as E coli Lon inh 89* and E coli Lon conf 107*.
For O=C1Cc2cc(S(=O)(=O)N3CCN(c4cccc(Cl)c4)CC3)ccc2N1 the results were MEX-5 binding 3, GLD-1 RNA inh -5, E coli Lon inh 52*, MCL1-BIM inh -25, BCLXL inh -22 and E coli Lon conf -6.
COc1ccccc1Cc1c(-c2ccc(F)cc2)nc2cc(C)c(Br)c(C)n12 was read as E coli Lon inh -2.
For N#CC1=C2CCCCC2(O)NC1=O (stereo unspecified) the results were E coli Lon inh -17.
For COc1ccc(C)cc1NC(=O)NC1CC(=O)N(c2ccc3c(c2)OCCO3)C1 (stereo unspecified) the results were E coli Lon inh -3.
`COc1ccc(F)cc1-c1cc(NC=O)c2ncc(-c3cc(OC)c(OC)c(OC)c3)n2c1` gave E coli Lon inh -14.
